# High-throughput results deposited in PubChem BioAssay by National Center for Advancing Translational Sciences (NCATS).
# Pf Dd2 inh = Plasmodium falciparum Dd2 growth inhibition; Potency, µM (highest dose often 28.9 µM), without a hit: at the top dose activity, negative = inhibition, hits mostly inhibitors; P. falciparum Dd2 growth, SYBR Green, 72 h; hit rate 4.3% among 120,000; active = well fitted inhibition curve with a large enough effect;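 note: plate controls were DMSO vehicle for no effect and reference drug for full effect; nearly all actives have a fitted effect of over 65% in size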
#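 Readout: SYBR Green fluorescence, 485 nm excitation, 535 nm emission, after ~16 h lysis at 37C. Before that, Dd2-infected red cells (2.5% hematocrit) grew 72 h with compound, 29 uM top final concentration.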
# Starred values were filed as active, the others as inactive; i = inactive; [ ] = dose if it differs, or a comment. Shown is part of a subset that was picked to be rich in hits. Potency is the fitted concentration of half-maximal effect.
SMILES,Pf Dd2 inh
COc1cccc(CN2CCNc3cnc(Nc4ccccc4)cc3C2)c1,i
Cc1cc(CN2C[C@@H](CO)[C@H](NC(=O)c3ccccc3)C2)n(C)n1,35%
Cn1cc(S(=O)(=O)c2cccc(Cl)c2)c(=O)c2cc(F)c(N3CCCCCC3)cc21,i
O=C(CC1CCCC1)NC1CCN(c2cnn(Cc3ccccc3)c(=O)c2)CC1,i
Cc1ccc(C(=O)N2CC(Oc3ccc(F)cc3F)C2)cc1,3%
CCn1cc(CN2CCCN(S(=O)(=O)c3ccccc3)CCC(=O)NCC2)c(C)n1,-18%
Cc1ccc(C)c(Cn2c(=O)n(-c3ccc(Cl)cc3)c(=O)c3c4c(sc32)CCC4)c1,23%
O=c1c2nc(-c3ccoc3)ccc2ncn1-c1ccccc1,i
COc1cc(OC)cc(-c2nc(-c3ccc4c(c3)[nH]c(=O)n4C)no2)c1,41%
Cn1cc(C(=O)NCCc2ccc(Cl)cc2)c(=O)c2cc(S(=O)(=O)N3CCCCC3)ccc21,64%
Cn1ccnc1CN1CCCC(CCc2ccccc2)C1 (configuration not stated),11µM*
CC(C)Cc1nc2nccc(-c3ccncc3)n2n1,3%
O[C@@H]1C[C@@H](c2nnc3n2CCN(Cc2ccc4[nH]ccc4c2)C3)N(Cc2ccccc2)C1,-15%
Cn1nccc1C(=O)N[C@@H]1CN(Cc2ccccc2)C[C@H]1CO,13µM*
Cc1ccccc1Cn1c(SCc2ccc(C(=O)NC3CCCCC3)cc2)nc2ccncc21,-17%
COc1ccc(C)cc1NC(=O)CN(C)S(=O)(=O)c1ccc2c(c1)CCCN2C(C)=O,8%
Cc1cc(C)c(CNC(=O)c2cc(-c3ccccc3)cc3c2OCCN3C(C)C)c(=O)[nH]1,i
COCCNC(=O)[C@H]1C[C@H](Oc2cccnc2)CN1S(=O)(=O)c1cccc(OC)c1,-5%
Cc1nn(CC(=O)N2CCN(c3cccc(C(F)(F)F)c3)CC2)c(=O)c2cccn12,i
Cc1c(Cl)cccc1NC(=O)c1cccc(NC(=O)N2CCSc3ncccc32)c1,i
O=C(Cn1c(=O)n(-c2cccc(Cl)c2)c(=O)c2sc3ccccc3c21)NC1CCCCC1,27%
Cc1cccc(-c2ccc3c(c2)C(=O)N2CC[C@H](NC(=O)NC(C)C)C[C@H]2C(=O)N3)c1C,-4%[44.1 µM]
COc1ccccc1-c1cnc(Nc2ccc(CN3CCN(C)CC3)cc2)c2c1CCO2,7.1µM*
Cc1ccc(NC(=O)Nc2nc3c(s2)CCCCCC3)cc1C,-19%
Cc1ccc(C)c(NC(=O)C2CCN(c3ncnc4c3nc3n4CCCCC3)CC2)c1,15%
SMILES,Pf Dd2 inh
CC(C)(C)c1ccc(-c2cc(C[C@H]3CNCC[C@H]3CC(=O)O)no2)cc1,-18%[44.1 µM]
CCn1c(C(=O)NCc2ccccc2)cc2sc(Cl)cc21,34%
CCC1CN(C(=O)N2CCC(C(=O)NCc3cccs3)CC2)c2cc(C)ccc2O1 (configuration not stated),-19%
Cc1ccc(NS(=O)(=O)c2ccc3[nH]c4c(c3c2)CCCCCC4)cc1Cl,-24%
O=C(NCCSc1c(-c2ccc(Br)cc2)[nH]c2ccccc12)c1ccc(S(=O)(=O)N2CCOCC2)cc1,5.6µM*
COc1ccc(-c2nnc3n2CCN(C(=O)N(C)C)C3)cc1,15%[44.1 µM]
Cn1cc(C(=O)N2CCC(N3C(=O)C(OCC4CC4)C34CCOCC4)CC2)cn1 (configuration not stated),1%
COc1ccc(CC(=O)Nc2nc3c(s2)CC(C(C)(C)C)CC3)cc1 (configuration not stated),-28%
COc1cccc(CN2C(=O)CCCCC2C(=O)NC2CCCCCC2)c1 (configuration not stated),8.9µM*
COCCNc1cc(-c2cc(C(F)(F)F)ccn2)c2cc[nH]c2n1,10µM*
Fc1ccc(-n2ncc3c(N4CCN(c5ccccc5F)CC4)ncnc32)cc1,45%
O=C(Cn1cc(S(=O)(=O)Cc2ccccc2Cl)c2ccccc21)Nc1cccc(C(F)(F)F)c1,-20%
CCOC(=O)C1CCN(C(c2cccc(F)c2)c2c(O)cc(C)n(CCOC)c2=O)CC1 (configuration not stated),122%
CN(Cc1cccnc1)c1nc2c(c(=O)[nH]1)CCN(Cc1ccc(F)cc1Cl)CC2,2.8µM*
COc1ccc(-c2nnc(C[C@@H]3C[C@@H](C(C)C)[C@H](CO)C=C3C)o2)cc1,10µM*
COc1ccc(-n2nc(C)c([C@@H]3C=C[C@@H](NCc4ccc(N(C)C)cc4)C3)c2C)cc1,1.6µM*
